Results on 55 molecules are retold here after PubChem BioAssay AID411 (National Center for Advancing Translational Sciences (NCATS), 2006).

In all, about 72,000 compounds went through this assay and about 1,600 (2.2%) were called active. The sample holds actives, similar compounds and a random draw of the others, so the mix is not that of the screen. A number with no mark means an inactive call. The call rests on the fitted dose curve; in most records, active means well fitted inhibition curve with a large enough effect; inconclusive means small, poorly fitted or top-dose-only effect; inactive means flat fitted curve, though single readings scatter.
On the % scale 0 is the no-effect control and ±100 the full control effect; potency means the concentration at half of the fitted maximal effect.

Luciferin 4-monooxygenase (Photinus pyralis), sequence (P08659 whole entry, looked up): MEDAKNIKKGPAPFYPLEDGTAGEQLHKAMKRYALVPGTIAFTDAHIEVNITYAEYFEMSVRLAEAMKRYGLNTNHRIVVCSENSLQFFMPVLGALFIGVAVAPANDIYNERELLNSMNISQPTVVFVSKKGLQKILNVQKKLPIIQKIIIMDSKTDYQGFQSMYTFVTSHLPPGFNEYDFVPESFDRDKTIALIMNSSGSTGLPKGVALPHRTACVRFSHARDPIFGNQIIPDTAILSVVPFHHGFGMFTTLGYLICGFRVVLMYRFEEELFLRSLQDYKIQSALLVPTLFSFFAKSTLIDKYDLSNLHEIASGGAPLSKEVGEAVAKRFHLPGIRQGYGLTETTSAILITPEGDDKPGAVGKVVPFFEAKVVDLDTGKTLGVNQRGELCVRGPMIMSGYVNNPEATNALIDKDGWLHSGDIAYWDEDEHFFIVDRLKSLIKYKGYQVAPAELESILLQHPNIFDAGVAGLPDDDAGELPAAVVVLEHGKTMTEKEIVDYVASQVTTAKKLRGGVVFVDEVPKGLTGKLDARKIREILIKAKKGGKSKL

This assay addresses Luciferin 4-monooxygenase (Photinus pyralis) (UniProt P08659). As to the kind of experiment: qHTS Assay for Inhibitors of Firefly Luciferase. Further: nearly all actives have a fitted effect of over 40% in size. The following applies: purified firefly luciferase, luminescence, 8 min; series mostly up to 57.1 µM; activity change, negative = inhibition: at the top concentration. As to the method: To aid in the interpretation of high-throughput screening (HTS) results derived from luciferase-based assays, we used quantitative HTS, an approach that defines the concentration-response behavior of each library sample, to profile the ATP-dependent luciferase from Photinus pyralis against more than 72 000 samples. Luciferase (PKLight, Cambrex Corporation) was assayed for its ability to generate light using ATP and luciferin as substrates. The ATP concentration in the assay (10 uM) was within the linear range of enzyme activity for the assay conditions used. See following reference for further details: [1] Auld DS, Southall NT, Jadhav A, Johnson RL, Diller DJ, Simeonov A, Austin CP, Inglese J. Characterization of chemical libraries for luciferase inhibitory activity. J Med Chem. 2008 Apr 24;51(8):2372-86. Auld DS, Zhang YQ, Southall NT, Rai G, Landsman M, Maclure J, Langevin D, Thomas CJ, Austin CP, Inglese J. A Basis for Reduced Chemical Library Inhibition of Firefly Luciferase Obtained from Directed Evolution. J. Med. Chem., 2009, 52 (5), pp 1450#1458 [3] Auld DS, Thorne N, Nguyen DT, Inglese J. A specific mechanism for nonspecific activation in reporter-gene assays. ACS Chem Biol. 2008 Aug 15;3(8):463-70. Auld DS, Thorne N, Maguire WF, Inglese J. Mechanism of PTC124 activity in cell-based luciferase assays of nonsense codon suppression. Proc Natl Acad Sci U S A. 2009 Mar 3;106(9):3585-90. Inglese J, Auld DS, Jadhav A, Johnson RL, Simeonov A, Yasgar A, Zheng W, Austin CP. Quantitative high-throughput screening: a titration-based approach that efficiently identifies biological activities in large chemical libraries. Proc Natl Acad Sci U S A. 2006 Aug 1;103(31):11473-8.
Four uL of substrate mix (final concentration, 50 mM imidazole pH 7.2, 50 mM KCl, 7 mM MgCl2, 10 uM ATP, 0.01% Tween 20, 0.05% BSA) was dispensed into white 1536 well plates. Twenty-three nL of compound was delivered by a pin tool and 2 uL of luciferase detector mix (PKLight, Cambrex) was added. Following 8-minute incubation at ambient temperature, luminescence was measured by a ViewLux (Perkin Elmer) at 5 seconds exposure/plate.
For the molecule `Cc1cc(Cl)c(S(=O)(=O)Nc2ccc3c(c2)OCCO3)cc1OCC(N)=O`, the “activity change, negative = inhibition” value was -8.83%.

For `COc1ccccc1OCCOc1ccc(/C=N/n2cnnc2)cc1`, the “activity change, negative = inhibition” value is -5.09%.

For the molecule `O=C(CSc1nc2c(cnn2-c2ccc(F)cc2)c(=O)[nH]1)N1CCCCCC1`, the “activity change, negative = inhibition” value is 1.33%.

Consider `CCCC(=O)Nc1ccc2c(c1)nc1n2CCSC1`, for which the “activity change, negative = inhibition” value was -13.7%.

As for `O=C(NCc1cn2ccsc2n1)Nc1cccc(Cl)c1`, the “activity change, negative = inhibition” value was 1.2%.

Regarding `COc1ccc(-c2cn3ccsc3n2)cc1`, the Potency is 3.98 µM (active).

As to `COc1cccc(Cn2c(=O)c(CCc3ccccc3)nc3cnc(N(C)C)nc32)c1`, the activity change, negative = inhibition was 0.592% [at 11.4 µM].

Consider `O=c1c2c(nc3n1CCCCC3)sc1c(O)cccc12`, for which the Potency was 15.8 µM (active).

Take `CCCCCC(=O)Nc1ccc2oc(-c3ccncc3)nc2c1`: the “activity change, negative = inhibition” value was 2.79%.

As to `Nc1nc(SCCOc2ccccc2)n[nH]1`, the “activity change, negative = inhibition” value is -14.9%.

Regarding `Cn1c2c(c(=O)n(C)c1=O)CN(Cc1ccco1)CN2`, the “activity change, negative = inhibition” value is 0.895%.

Turning to `CC(=NCC1CCCO1)c1c(O)[nH]c(=O)[nH]c1=O` (stereo not given), the “activity change, negative = inhibition” value is 1.78%.

Consider `COc1ccc(N2CCN(C(=O)CSc3nc4cc(OC)c(OC)cc4cc3C#N)CC2)cc1`, for which the “activity change, negative = inhibition” value was -1.56%.

Consider `CCC(=O)Nc1ccc(C(=O)CSc2nnc(CNc3ccc(Cl)cc3)o2)cc1OC`, for which the “activity change, negative = inhibition” value was -0.26%.

In the case of `CCOP1(=O)C=C(C(C)(C)C)OC1c1ccc(F)cc1` (stereo not given), the “activity change, negative = inhibition” value is -0.946%.

For `COc1ccc(NC(=O)c2ccc(OC)cc2)cc1`, the Potency is 2 µM (active).

`Cn1c(=O)n(C)c2cc(C(=O)Nc3ccc4c(c3)OCO4)ccc21`: the “activity change, negative = inhibition” value was -24.6%.

In the case of `CCc1ccc2oc(-c3ccc(N)cc3)nc2c1`, the Potency is 2 µM (active).

As to `C/C(=C\C(=O)c1cccnc1)Nc1ccc(C)c(C)c1`, the Potency is 12.6 µM (active).

For `CCOC(=O)CCC(=O)OCC(=O)NC(C)C1CC2CCC1C2` (stereo not given), the “activity change, negative = inhibition” value is -0.786%.

With `Cc1nnc(SCC(=O)NCCOc2ccc(Cl)cc2)n1-c1ccccc1`, the “activity change, negative = inhibition” value was 1.39%.

For the molecule `O=C(c1ccco1)N1CCC2(CC1)CN(c1ncccn1)C2`, the activity change, negative = inhibition was -0.795% [at 11.4 µM].

For `CCOc1ccc(NC(=O)CSc2nc3c(c(=O)n2-c2ccccc2OC)SCC3)cc1`, the “activity change, negative = inhibition” value is 2.17%.

On to `Cc1occc1C(=O)N1CCCc2ccccc21`, for which the “activity change, negative = inhibition” value is 0.295%.

On to `Clc1ccc(Nc2nc(-c3cccs3)cs2)nc1`, for which the “activity change, negative = inhibition” value was 2.83%.

`COc1cc(OC)c(C(=O)NC2CCCCCC2)cc1OC`: the “activity change, negative = inhibition” value is -0.721%.

Regarding `COc1ccc(C(=O)Nc2ccc3c(c2)OCO3)cc1OC`, the Potency was 12.6 µM (active).

For `Cc1cc(=O)n2c3c(cccc13)CCC2`, the “activity change, negative = inhibition” value is 1.64%.

`Cc1ccc(F)cc1NC(=O)c1ccc2c(c1)OCO2`: the “activity change, negative = inhibition” value is 0.628%.

In the case of `Cc1noc(C)c1C(=O)Nc1ccccn1`, the “activity change, negative = inhibition” value was 0.167%.

Regarding `COc1ccc(C(=O)Nc2cccnc2)cc1C(=O)Nc1cccnc1`, the “activity change, negative = inhibition” value was 1.27% [at 25.5 µM].

Turning to `CCCn1c(=O)c2ccccc2n2c(SCC(=O)/C(C#N)=C(\C)N)nnc12`, the “activity change, negative = inhibition” value was -0.672%.

With `Nc1ccc(-c2nnc(-c3ccc(-c4ccccc4)cc3)o2)cc1`, the “activity change, negative = inhibition” value is -12.2%.

For the molecule `Oc1ccc(-c2csc(Nc3cccnc3)n2)cc1`, the “activity change, negative = inhibition” value was -8.52%.

On to `CC(=O)OCC(=O)[C@@]1(O)CC[C@@H]2[C@H]3CCC4=CC(=O)C=C[C@]4(C)[C@]3(F)[C@@H](O)C[C@@]21C`, for which the “activity change, negative = inhibition” value was -2.25% [at 25.5 µM].

`Cc1cc2nc(-c3ccc(NC(=O)c4cccnc4)cc3)oc2cc1C`: the Potency is 12.6 µM (active).

Take `C=CCn1c(C)cc(C(=O)CN2C(=O)c3ccccc3C2=O)c1C`: the Potency was 3.98 µM (active).

Consider `COc1ccc(Oc2ncc3nc(-c4ccc(F)cc4)c(=O)n(C)c3n2)cc1`, for which the activity change, negative = inhibition was 0.178% [at 11.4 µM].

In the case of `Cc1c(NC(=O)Nc2ccccc2Cl)sc(=S)n1C`, the “activity change, negative = inhibition” value was 0.0836%.

For `Cc1cc(Cl)c(S(=O)(=O)NCC2CCCO2)cc1OCC(N)=O` (stereo not given), the “activity change, negative = inhibition” value was 0.983%.

Regarding `O=C(Cn1[nH]c(=O)c2ccccc2c1=O)Nc1cccc(-c2nnc3n2CCCCC3)c1`, the “activity change, negative = inhibition” value was 1.94%.

With `O=c1c(-c2ccc(F)cc2)nc2cncnc2n1-c1ccccc1`, the activity change, negative = inhibition is 0.918% [at 11.4 µM].

As to `O=C(Oc1cccnc1)c1cc2ccccc2oc1=O`, the “activity change, negative = inhibition” value is -3.47%.

On to `CCCCOc1ccc(-c2ncc(C(=O)OCC)c(N)n2)cc1`, for which the “activity change, negative = inhibition” value is -1.24%.

In the case of `CCN1C(=O)/C(=C\N2CCN(c3ccccc3)CC2)SC1=S`, the “activity change, negative = inhibition” value was 3.29%.

`Cc1ccc(-c2noc(CCC(N)=O)n2)cc1`: the “activity change, negative = inhibition” value was -1.58%.

Turning to `CCNC(=O)CCc1nc(-c2ccc(C(C)(C)C)cc2)no1`, the Potency was 5.01 µM (active).

For `Nc1ncc(-c2cc3ccccc3oc2=O)s1`, the Potency is 12.6 µM (active).

With `C#CC(C)(C)NC(=O)CSc1nc2c(c(=O)n(C)c(=O)n2C)n1CCCC`, the “activity change, negative = inhibition” value was -6.83%.

For the molecule `O=C(CS(=O)(=O)Cc1ccccc1)NCC1CCCO1` (stereo not given), the “activity change, negative = inhibition” value was 1.3%.

For `COc1cccc(-c2nc3cc(C)ccc3o2)c1`, the Potency was 3.98 µM (active).

In the case of `O=C(NCc1ccccn1)c1cc2ccccc2oc1=O`, the “activity change, negative = inhibition” value was -11.1%.

With `CCOC(=O)CSc1nnc(-c2cccc(Br)c2)o1`, the “activity change, negative = inhibition” value was 0.795%.

With `CCOC(=O)CCc1c(C)c(C#N)c2[nH]c3ccccc3n2c1=O`, the activity change, negative = inhibition is -1.12% [at 25.5 µM].

Consider `COc1ccccc1C(=O)n1nc(-c2ccccc2)nc1N`, for which the “activity change, negative = inhibition” value was 0.0179%.
